From the supplement of paper PMC4022240
± gives the standard deviation.

Columns and labels:
Assay in all cases: peptide microarray binding signal (635 nm), min-max normalized on array (fraction of array maximum); higher = stronger binding
Details in all cases: peptide region: H3 1-13
[1] = biological target: T1, HaloTag-ATRX ADD domain (163-292)
T1 chain: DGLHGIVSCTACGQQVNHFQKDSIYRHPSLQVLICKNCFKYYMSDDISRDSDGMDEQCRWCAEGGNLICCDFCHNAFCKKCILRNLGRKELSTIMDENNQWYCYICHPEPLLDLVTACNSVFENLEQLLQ
Experimental: (§1)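 Histone 13-mer peptides were synthesized as cellulose conjugates with a C-terminal 20-atom PEG linker and printed in triplicate on nitrocellulose. The sequence given is the unmodified backbone; PTMs (Kme1/2/3, Kac, Sph/Tph, Rme/Rme2a/Rme2s, Rcit) are listed in the label and the 'peptide modifications' condition. Slides were probed at 4 °C for 1 h with biotin-labelled (HQ)5-HaloTag reader fusions (ATRX-ADD, ING2-PHD) then streptavidin-Alexa647, or with rabbit histone antibodies then anti-rabbit Alexa647. The mean 635 nm signal of the triplicate spots was scaled 0-1 between the lowest and highest values on each array.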

[2] = biological target: HaloTag-ING2 PHD (mouse Ing2 200-280)
Experimental: as §1

[3] = biological target: anti-H3K4me3 antibody ab8580
Experimental: as §1

[4] = biological target: anti-H3K9me3 antibody ab8898
Experimental: as §1

[5] = peptide modifications: H3R2me2s H3K9ac, binder concentration: 1:2,000 dilution
[6] = peptide modifications: H3R2me2s H3K9ac, binder concentration: 1:10,000 dilution
[7] = peptide modifications: H3R2me2s H3K9me1, binder concentration: 1:2,000 dilution
[8] = peptide modifications: H3R2me2s H3K9me1, binder concentration: 1:10,000 dilution
[9] = peptide modifications: H3R2me2s H3K9me2, binder concentration: 1:2,000 dilution
[10] = peptide modifications: H3R2me2s H3K9me2, binder concentration: 1:10,000 dilution
[11] = peptide modifications: H3R2me2s H3K9me3, binder concentration: 1:2,000 dilution
[12] = peptide modifications: H3R2me2s H3K9me3, binder concentration: 1:10,000 dilution
[13] = peptide modifications: H3R2me2s H3T3ph, binder concentration: 1:2,000 dilution
[14] = peptide modifications: H3R2me2s H3T3ph, binder concentration: 1:10,000 dilution
[15] = peptide modifications: H3R2me2s H3T6ph, binder concentration: 1:2,000 dilution
[16] = peptide modifications: H3R2me2s H3T6ph, binder concentration: 1:10,000 dilution
[17] = peptide modifications: H3R2me2s, binder concentration: 1:2,000 dilution
[18] = peptide modifications: H3R2me2s, binder concentration: 1:10,000 dilution
[19] = peptide modifications: H3R8cit H3K9ac, binder concentration: 1:2,000 dilution
[20] = peptide modifications: H3R8cit H3K9ac, binder concentration: 1:10,000 dilution
[21] = peptide modifications: H3R8cit H3K9me1, binder concentration: 1:2,000 dilution
[22] = peptide modifications: H3R8cit H3K9me1, binder concentration: 1:10,000 dilution
[23] = peptide modifications: H3R8cit H3K9me2, binder concentration: 1:2,000 dilution
[24] = peptide modifications: H3R8cit H3K9me2, binder concentration: 1:10,000 dilution

B1: H3 1-13 A Rme2s T K Q T A R Kac S T G G (peptide)
chain: ARTKQTARKSTGG
- peptide microarray binding signal ([1]; peptide modifications: H3R2me2s H3K9ac, binder concentration: 50 nM): 0.0127 ± 0.00045
- peptide microarray binding signal ([1]; peptide modifications: H3R2me2s H3K9ac, binder concentration: 500 nM): 0.0427 ± 0.0013
- peptide microarray binding signal ([2]; peptide modifications: H3R2me2s H3K9ac, binder concentration: 10 nM): 0.0451 ± 0.0015
- peptide microarray binding signal ([2]; peptide modifications: H3R2me2s H3K9ac, binder concentration: 100 nM): 0.0681 ± 0.0061
- peptide microarray binding signal [3, 5]: 0.0383 ± 0.0035
- peptide microarray binding signal [3, 6]: 0.0308 ± 0.0052
- peptide microarray binding signal [4, 5]: 0.0163 ± 0.0031
- peptide microarray binding signal [4, 6]: 0.00836 ± 0.00038

B2: H3 1-13 A Rme2s T K Q T A R Kme S T G G (peptide)
chain: ARTKQTARKSTGG
- peptide microarray binding signal ([1]; peptide modifications: H3R2me2s H3K9me1, binder concentration: 50 nM): 0.0197 ± 0.00077
- peptide microarray binding signal ([1]; peptide modifications: H3R2me2s H3K9me1, binder concentration: 500 nM): 0.03 ± 0.0016
- peptide microarray binding signal ([2]; peptide modifications: H3R2me2s H3K9me1, binder concentration: 10 nM): 0.0236 ± 0.0023
- peptide microarray binding signal ([2]; peptide modifications: H3R2me2s H3K9me1, binder concentration: 100 nM): 0.0288 ± 0.00047
- peptide microarray binding signal [3, 7]: 0.0193 ± 0.003
- peptide microarray binding signal [3, 8]: 0.0216 ± 0.0013
- peptide microarray binding signal [4, 7]: 0.0154 ± 0.00086
- peptide microarray binding signal [4, 8]: 0.0152 ± 0.0011

B3: H3 1-13 A Rme2s T K Q T A R Kme2 S T G G (peptide)
chain: ARTKQTARKSTGG
- peptide microarray binding signal ([1]; peptide modifications: H3R2me2s H3K9me2, binder concentration: 50 nM): 0.0159 ± 0.001
- peptide microarray binding signal ([1]; peptide modifications: H3R2me2s H3K9me2, binder concentration: 500 nM): 0.0381 ± 0.00096
- peptide microarray binding signal ([2]; peptide modifications: H3R2me2s H3K9me2, binder concentration: 10 nM): 0.0245 ± 0.00098
- peptide microarray binding signal ([2]; peptide modifications: H3R2me2s H3K9me2, binder concentration: 100 nM): 0.0463 ± 0.005
- peptide microarray binding signal [3, 9]: 0.0401 ± 0.0015
- peptide microarray binding signal [3, 10]: 0.0397 ± 0.0042
- peptide microarray binding signal [4, 9]: 0.0557 ± 0.0055
- peptide microarray binding signal [4, 10]: 0.0282 ± 0.0014

B4: H3 1-13 A Rme2s T K Q T A R Kme3 S T G G (peptide)
chain: ARTKQTARKSTGG
- peptide microarray binding signal ([1]; peptide modifications: H3R2me2s H3K9me3, binder concentration: 50 nM): 0.172 ± 0.02
- peptide microarray binding signal ([1]; peptide modifications: H3R2me2s H3K9me3, binder concentration: 500 nM): 0.303 ± 0.03
- peptide microarray binding signal ([2]; peptide modifications: H3R2me2s H3K9me3, binder concentration: 10 nM): 0.0377 ± 0.0039
- peptide microarray binding signal ([2]; peptide modifications: H3R2me2s H3K9me3, binder concentration: 100 nM): 0.0559 ± 0.0018
- peptide microarray binding signal [3, 11]: 0.211 ± 0.015
- peptide microarray binding signal [3, 12]: 0.14 ± 0.0028
- peptide microarray binding signal [4, 11]: 0.81 ± 0.03
- peptide microarray binding signal [4, 12]: 0.561 ± 0.017

B5: H3 1-13 A Rme2s Tph K Q T A R K S T G G (peptide)
chain: ARTKQTARKSTGG
- peptide microarray binding signal ([1]; peptide modifications: H3R2me2s H3T3ph, binder concentration: 50 nM): 0.0063 ± 0.00015
- peptide microarray binding signal ([1]; peptide modifications: H3R2me2s H3T3ph, binder concentration: 500 nM): 0.0137 ± 0.00078
- peptide microarray binding signal ([2]; peptide modifications: H3R2me2s H3T3ph, binder concentration: 10 nM): 0.00424 ± 0.00025
- peptide microarray binding signal ([2]; peptide modifications: H3R2me2s H3T3ph, binder concentration: 100 nM): 0.0153 ± 0.003
- peptide microarray binding signal [3, 13]: 0.00264 ± 0.0012
- peptide microarray binding signal [3, 14]: 0.00228 ± 0.00028
- peptide microarray binding signal [4, 13]: 0.000982 ± 0.00014
- peptide microarray binding signal [4, 14]: 0.00075 ± 1.6e-05

B6: H3 1-13 A Rme2s T K Q Tph A R K S T G G (peptide)
chain: ARTKQTARKSTGG
- peptide microarray binding signal ([1]; peptide modifications: H3R2me2s H3T6ph, binder concentration: 50 nM): 0.00476 ± 0.00012
- peptide microarray binding signal ([1]; peptide modifications: H3R2me2s H3T6ph, binder concentration: 500 nM): 0.0109 ± 0.00039
- peptide microarray binding signal ([2]; peptide modifications: H3R2me2s H3T6ph, binder concentration: 10 nM): 0.002745 ± 2.7e-05
- peptide microarray binding signal ([2]; peptide modifications: H3R2me2s H3T6ph, binder concentration: 100 nM): 0.0193 ± 0.0028
- peptide microarray binding signal [3, 15]: 0.000774 ± 1.9e-05
- peptide microarray binding signal [3, 16]: 0.00097 ± 2e-05
- peptide microarray binding signal [4, 15]: 0.000876 ± 2.6e-05
- peptide microarray binding signal [4, 16]: 0.000461

B7: H3 1-13 A Rme2s T K Q T A R K S T G G (peptide)
chain: ARTKQTARKSTGG
- peptide microarray binding signal ([1]; peptide modifications: H3R2me2s, binder concentration: 50 nM): 0.00815 ± 0.00015
- peptide microarray binding signal ([1]; peptide modifications: H3R2me2s, binder concentration: 500 nM): 0.0158 ± 0.0003
- peptide microarray binding signal ([2]; peptide modifications: H3R2me2s, binder concentration: 10 nM): 0.00424 ± 0.00023
- peptide microarray binding signal ([2]; peptide modifications: H3R2me2s, binder concentration: 100 nM): 0.0168 ± 0.003
- peptide microarray binding signal [3, 17]: 0.00153 ± 0.0002
- peptide microarray binding signal [3, 18]: 0.000799 ± 8.3e-06
- peptide microarray binding signal [4, 17]: 0.00178 ± 0.00012
- peptide microarray binding signal [4, 18]: 0.00075 ± 1.6e-05

B8: H3 1-13 A R T K Q T A Rcit Kac S T G G (peptide)
chain: ARTKQTARKSTGG
- peptide microarray binding signal ([1]; peptide modifications: H3R8cit H3K9ac, binder concentration: 50 nM): 0.00718 ± 9.2e-05
- peptide microarray binding signal ([1]; peptide modifications: H3R8cit H3K9ac, binder concentration: 500 nM): 0.0143 ± 0.00071
- peptide microarray binding signal ([2]; peptide modifications: H3R8cit H3K9ac, binder concentration: 10 nM): 0.0183 ± 0.0039
- peptide microarray binding signal ([2]; peptide modifications: H3R8cit H3K9ac, binder concentration: 100 nM): 0.031 ± 0.01
- peptide microarray binding signal [3, 19]: 0.0013 ± 3.1e-05
- peptide microarray binding signal [3, 20]: 0.002 ± 0.0002
- peptide microarray binding signal [4, 19]: 0.00239 ± 0.00033
- peptide microarray binding signal [4, 20]: 0.00208 ± 0.00016

B9: H3 1-13 A R T K Q T A Rcit Kme S T G G (peptide)
chain: ARTKQTARKSTGG
- peptide microarray binding signal ([1]; peptide modifications: H3R8cit H3K9me1, binder concentration: 50 nM): 0.0302 ± 0.0019
- peptide microarray binding signal ([1]; peptide modifications: H3R8cit H3K9me1, binder concentration: 500 nM): 0.0745 ± 0.02
- peptide microarray binding signal ([2]; peptide modifications: H3R8cit H3K9me1, binder concentration: 10 nM): 0.0223 ± 0.002
- peptide microarray binding signal ([2]; peptide modifications: H3R8cit H3K9me1, binder concentration: 100 nM): 0.0394 ± 0.013
- peptide microarray binding signal [3, 21]: 0.00313 ± 0.00015
- peptide microarray binding signal [3, 22]: 0.00217 ± 9.9e-05
- peptide microarray binding signal [4, 21]: 0.00225 ± 0.00023
- peptide microarray binding signal [4, 22]: 0.00185 ± 5.2e-05

B10: H3 1-13 A R T K Q T A Rcit Kme2 S T G G (peptide)
chain: ARTKQTARKSTGG
- peptide microarray binding signal ([1]; peptide modifications: H3R8cit H3K9me2, binder concentration: 50 nM): 0.0517 ± 0.0042
- peptide microarray binding signal ([1]; peptide modifications: H3R8cit H3K9me2, binder concentration: 500 nM): 0.0992 ± 0.0018
- peptide microarray binding signal ([2]; peptide modifications: H3R8cit H3K9me2, binder concentration: 10 nM): 0.0235 ± 0.0016
- peptide microarray binding signal ([2]; peptide modifications: H3R8cit H3K9me2, binder concentration: 100 nM): 0.0428 ± 0.011
- peptide microarray binding signal [3, 23]: 0.00302 ± 0.00049
- peptide microarray binding signal [3, 24]: 0.00177 ± 5e-05
- peptide microarray binding signal [4, 23]: 0.00248 ± 0.00035
- peptide microarray binding signal [4, 24]: 0.00277 ± 8.7e-05
